Reference: PubChem BioAssay
For part of these data: Entries with a potency or affinity are not part of this list. Active and inactive are the calls of the source.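 The calls were made as follows, unless noted: active = compound raising the membrane signal above positive-control mean plus 3 SD in both repeats, and a primary screen hit; inactive = the rest.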

Experiments:
[1] = test system: TRPC4 beta (transient receptor potential cation channel C4), mouse; assay: activators of mouse TRPC4 channel, confirmation, cell-based, Fluo4 calcium, HEK293 TRPC4beta/mu-opioid, duplicates, 10 µM (AID 2426;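 active = fluorescence ratio normalized to control raised more than 50% in primary screen plus both repeat runs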;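 as to activation: percent rise of integrated ratio over buffer wells lacking compound which define 0%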); conditions: Fluo4 calcium fluorescence, at 10 µM; stronger effect = higher value
[2] = test system: transient receptor potential cation channel C4 beta (TRPC4), mouse; assay: activators of mouse TRPC4 channel, confirmation, cell-based, second round, Fluo4, HEK293 TRPC4beta/mu-opioid, 1 µM (AID 2461;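 active = primary screen active and over 50% activation in each of two duplicate runs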;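 as to activation: 0% = wells without test compound as baseline of integrated fluorescence ratio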); conditions: Fluo4 calcium fluorescence, at 1 µM; stronger effect = higher value
[3] = test system: TRPC4 (transient receptor potential cation channel C4 beta), mouse; assay: positive allosteric modulators of mouse TRPC4, confirmation, cell-based, second round, Fluo-4, HEK293 TRPC4beta/mu-opioid, 1 µM (AID 2554;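 active = primary screen hit whose fluorescence ratio, in both repeats, exceeds the weak agonist control mean by 3 SD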); conditions: DAMGO EC20, Fluo-4 calcium flux, at 1 µM; stronger effect = higher value
[4] = test system: TRPC4 beta (transient receptor potential cation channel C4), mouse; assay: positive allosteric modulators of mouse TRPC4, confirmation, cell-based, Fluo-4, HEK293 TRPC4beta/mu-opioid (AID 2555;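 active = primary screen hit whose calcium fluorescence ratio, in both repeats, exceeds the weak agonist control mean by 3 SD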); conditions: DAMGO EC20, Fluo-4 calcium flux, at 10 µM; stronger effect = higher value
[5] = target: Short transient receptor potential channel 4 (Mus musculus) (UniProt Q9QUQ5); assay: inhibitors of mouse TRPC4 channel, confirmation, cell-based, Fluo4, HEK293 TRPC4beta/mu-opioid (AID 2636;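 active = calcium signal cut by more than 3 SD below the full-agonist control yet still positive, in both repeats and the earlier primary screen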); conditions: DAMGO, Fluo4 calcium flux, at 10 µM; stronger effect = higher value
Chain of Short transient receptor potential channel 4 (Mus musculus) (Q9QUQ5 whole entry, looked up): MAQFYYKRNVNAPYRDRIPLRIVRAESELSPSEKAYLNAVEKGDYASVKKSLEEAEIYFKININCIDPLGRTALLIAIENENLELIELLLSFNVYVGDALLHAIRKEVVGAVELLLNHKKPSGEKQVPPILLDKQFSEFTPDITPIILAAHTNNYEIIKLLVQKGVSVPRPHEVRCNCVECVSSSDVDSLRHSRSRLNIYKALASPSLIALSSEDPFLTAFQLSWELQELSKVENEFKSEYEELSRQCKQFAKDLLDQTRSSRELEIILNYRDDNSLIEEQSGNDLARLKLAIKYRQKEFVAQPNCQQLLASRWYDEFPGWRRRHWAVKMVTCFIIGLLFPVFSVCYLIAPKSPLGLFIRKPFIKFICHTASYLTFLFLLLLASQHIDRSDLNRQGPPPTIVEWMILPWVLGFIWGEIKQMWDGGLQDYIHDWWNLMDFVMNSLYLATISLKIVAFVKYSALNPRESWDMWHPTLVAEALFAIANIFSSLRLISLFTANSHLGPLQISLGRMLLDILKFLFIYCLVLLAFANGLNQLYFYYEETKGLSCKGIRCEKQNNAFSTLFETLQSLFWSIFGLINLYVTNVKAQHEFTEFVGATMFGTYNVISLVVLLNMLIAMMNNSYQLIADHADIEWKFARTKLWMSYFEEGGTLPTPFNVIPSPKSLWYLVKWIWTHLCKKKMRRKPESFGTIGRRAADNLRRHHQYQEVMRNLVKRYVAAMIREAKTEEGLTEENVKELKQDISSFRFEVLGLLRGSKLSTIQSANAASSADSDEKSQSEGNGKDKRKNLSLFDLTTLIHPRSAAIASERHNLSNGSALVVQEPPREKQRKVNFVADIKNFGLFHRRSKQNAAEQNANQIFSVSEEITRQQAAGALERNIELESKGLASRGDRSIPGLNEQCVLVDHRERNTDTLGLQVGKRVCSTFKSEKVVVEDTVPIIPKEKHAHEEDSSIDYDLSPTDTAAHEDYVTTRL

[6] = target: Short transient receptor potential channel 4 (Mus musculus) (UniProt Q9QUQ5); assay: inhibitors of mouse TRPC4 channel, confirmation, cell-based, second round, Fluo4, HEK293 TRPC4beta/mu-opioid, 1 µM (AID 2637;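 active = calcium signal ratio cut to more than 3 SD under the fully stimulated control mean yet still positive, in both repeats and the primary screen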); conditions: Fluo4 calcium flux, DAMGO, at 1 µM; stronger effect = higher value
[7] = target: Short transient receptor potential channel 4 (Mus musculus) (UniProt Q9QUQ5); assay: TRPC4 positive allosteric modulators, dose response, cell-based, HEK293 TRPC4/mu-opioid, Fluo-4 calcium, EC20 DAMGO (AID 434941;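 active = earlier screen potentiator hit that boosts the TRPC4 ion channel at some dose, with a dose response; inactive = no potentiation, no dose response, or not a prior hit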;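 also: calcium entry triggered by an EC20 dose of DAMGO at the co-expressed mu-opioid receptor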)
[8] = target: Short transient receptor potential channel 4 (Mus musculus) (UniProt Q9QUQ5); assay: mouse TRPC4 channel inhibitors, dose response, cell-based, HEK293 TRPC4/mu-opioid, Fluo-4 calcium (AID 434942;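 active = primary screen inhibitor hit that blocks the TRPC4 channel at some tested dose, yielding a dose curve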)
[9] = target: Short transient receptor potential channel 6 (Mus musculus) (UniProt Q61143); assay: inhibition of mouse TRPC6 channel, confirmation, selectivity assay for TRPC4 inhibitor project, cell-based, HEK293, membrane potential dye, duplicate (AID 434948;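 active = active in primary screen and both duplicates, each dropping signal beyond three positive-control SD with fluorescence still positive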); conditions: HEK293 TRPC6, membrane potential dye fluorescence, at 10 µM, stimulated with maximal-effect acetylcholine; stronger effect = higher value
Chain of Short transient receptor potential channel 6 (Mus musculus) (Q61143 whole entry, looked up): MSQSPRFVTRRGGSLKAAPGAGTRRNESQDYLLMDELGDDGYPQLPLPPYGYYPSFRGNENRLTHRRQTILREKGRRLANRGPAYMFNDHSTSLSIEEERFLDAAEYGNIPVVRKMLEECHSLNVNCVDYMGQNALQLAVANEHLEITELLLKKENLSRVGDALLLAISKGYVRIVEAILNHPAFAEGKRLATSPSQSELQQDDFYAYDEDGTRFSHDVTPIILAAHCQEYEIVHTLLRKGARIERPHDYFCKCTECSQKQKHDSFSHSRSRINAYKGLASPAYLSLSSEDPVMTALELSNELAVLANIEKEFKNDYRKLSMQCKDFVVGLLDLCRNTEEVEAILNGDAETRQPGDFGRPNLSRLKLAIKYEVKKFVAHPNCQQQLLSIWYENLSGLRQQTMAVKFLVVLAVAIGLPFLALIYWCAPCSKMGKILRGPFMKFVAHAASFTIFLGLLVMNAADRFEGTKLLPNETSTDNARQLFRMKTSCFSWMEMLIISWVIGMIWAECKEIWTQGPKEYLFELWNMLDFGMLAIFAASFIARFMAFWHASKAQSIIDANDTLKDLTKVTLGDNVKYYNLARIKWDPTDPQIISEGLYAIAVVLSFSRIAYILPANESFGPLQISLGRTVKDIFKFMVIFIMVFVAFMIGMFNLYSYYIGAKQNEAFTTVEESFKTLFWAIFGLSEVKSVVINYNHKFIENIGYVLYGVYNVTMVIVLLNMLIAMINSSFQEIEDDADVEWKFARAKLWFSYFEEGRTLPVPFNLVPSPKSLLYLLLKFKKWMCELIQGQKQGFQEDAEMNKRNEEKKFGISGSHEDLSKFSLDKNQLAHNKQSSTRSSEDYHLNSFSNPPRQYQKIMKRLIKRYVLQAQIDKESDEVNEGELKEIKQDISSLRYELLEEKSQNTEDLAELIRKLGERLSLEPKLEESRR

[10] = target: Short transient receptor potential channel 6 (Mus musculus) (UniProt Q61143); assay: activation of mouse TRPC6 channel, confirmation, selectivity assay for TRPC4 activator project, cell-based, HEK293, membrane potential dye, duplicate (AID 434950;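 active = membrane potential signal rise above negative control mean plus 3 SD in both duplicates, also active in the earlier TRPC4 screen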;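 as to activation: 0% = buffer only wells and 100% = acetylcholine maximal-effect wells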); conditions: HEK293 TRPC6, membrane potential fluorescence, at 10 µM; stronger effect = higher value
[11] = target: Short transient receptor potential channel 6 (Mus musculus) (UniProt Q61143); assay: TRPC6 potentiation by TRPC4 potentiator hits, confirmation, selectivity assay for TRPC4 potentiator project, HEK293 cells, membrane potential dye, duplicate (AID 434952); conditions: HEK293 TRPC6, membrane potential dye fluorescence, at 10 µM, maximal acetylcholine added after compound; stronger effect = higher value
[12] = target: Short transient receptor potential channel 4 (Mus musculus) (UniProt Q9QUQ5); assay: calcium flux activators in TRPC4/5HT1a cells, counter-screen for TRPC4 activator project, cell-based, second counter screen, HEK293 TRPC4/5HT1a, Fluo-4 (AID 434977;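 active = calcium signal rise above buffer-control mean plus 5 SD in both duplicates, and also a hit in the primary screen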;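 as to activation: plate controls were assay buffer for no effect and maximal serotonin response for full effect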); conditions: Fluo-4 calcium flux, at 10 µM; stronger effect = higher value
[13] = calcium flux inhibitors in TRPC4/5HT1a cells, confirmation, counter-screen for TRPC4 inhibitor project, cell-based, second counter screen, HEK293 TRPC4/5HT1a, Fluo-4 (AID 434978;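 active = primary screen active whose calcium signal fell more than 3 SD beyond the full-serotonin control mean in both duplicate plates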;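 also: serotonin given first at submaximal then at maximal dose after compound preincubation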); conditions: Fluo-4 calcium flux, at 10 µM, serotonin added to trigger calcium flux; stronger effect = higher value
[14] = test system: TRPC4 (mouse), co-expressed with 5HT1a in HEK293; assay: calcium flux potentiators in TRPC4/5HT1a cells, confirmation, counter-screen for TRPC4 potentiator project, cell-based, second counter screen, HEK293 TRPC4/5HT1a, Fluo-4 (AID 434979;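 active = signal rise over 3 SD above mean of control wells given weak agonist, in both repeats and first screen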); conditions: Fluo-4 calcium flux, at 10 µM, serotonin added at its EC20 dose; stronger effect = higher value
[15] = calcium flux activation in mu-opioid HEK293 cells, confirmation, counter-screen for TRPC4 activator project, cell-based, HEK293 mu-opioid receptor line (AID 449723;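 active = hit in primary screen, with calcium signal over 5 SD above buffer well mean in both duplicates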;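 also: counter screen cells carry the mu-opioid receptor alone and lack TRPC4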); conditions: Fluo-4 calcium fluorescence, at 10 µM; stronger effect = higher value
[16] = calcium flux enhancement in mu-opioid HEK293 cells, confirmation, counter-screen for TRPC4 allosteric potentiator project, cell-based, HEK293 mu-opioid receptor line (AID 449724;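 active = calcium signal rise more than 3 SD above the low-dose agonist control mean, in both duplicate plates and the primary screen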); conditions: Fluo-4 calcium flux, at 10 µM, compound added before EC20 DAMGO stimulus; stronger effect = higher value

## COc1ccc(-n2cc(CNCCc3ncc(C)[nH]3)c(-c3ccccc3Cl)n2)cc1
[1]
  activation: 214% (active)
[2]
  outcome: inactive
[3]
  outcome: inactive
[4]
  outcome: inactive
[5]
  outcome: inactive
[6]
  outcome: inactive
[7]
  outcome: inactive
[8]
  outcome: inactive
[9]
  outcome: inactive
[10]
  activation: 30% (active)
[11]
  outcome: inactive
[12]
  outcome: inactive
[13]
  outcome: inactive
[14]
  outcome: inactive
[15]
  outcome: inactive
[16]
  outcome: inactive

## CCCC(=O)N1CCc2cc(-c3nc(N)sc3C)ccc21
[1]
  activation: 62% (active)
[2]
  outcome: inactive
[3]
  outcome: inactive
[4]
  outcome: inactive
[5]
  outcome: inactive
[6]
  outcome: inactive
[7]
  outcome: inactive
[8]
  outcome: inactive
[9]
  outcome: inactive
[10]
  outcome: inactive
[11]
  outcome: inactive
[12]
  outcome: inactive
[13]
  outcome: inactive
[14]
  outcome: inactive
[15]
  outcome: inactive
[16]
  outcome: inactive

## CCOC(=O)C1(CC2CCCCO2)CCN(Cc2c(C)cc(C)cc2-n2cccn2)CC1 (stereo not given)
[1]
  activation: 75% (active)
[2]
  activation: 103% (active)
[3]
  outcome: inactive
[4]
  outcome: inactive
[5]
  outcome: inactive
[6]
  outcome: inactive
[7]
  outcome: inactive
[8]
  outcome: inactive
[9]
  outcome: inactive
[10]
  activation: 62.5% (active)
[11]
  outcome: inactive
[12]
  outcome: inactive
[13]
  outcome: inactive
[14]
  outcome: inactive
[15]
  outcome: inactive
[16]
  outcome: inactive

## Cc1ccccc1NC(=S)NCCc1ccccn1
[1]
  activation: 143% (active)
[2]
  outcome: inactive
[3]
  outcome: inactive
[4]
  outcome: inactive
[5]
  outcome: inactive
[6]
  outcome: inactive
[7]
  outcome: inactive
[8]
  outcome: inactive
[9]
  outcome: inactive
[10]
  outcome: inactive
[11]
  outcome: inactive
[12]
  activation: 56.5% (active)
[13]
  outcome: inactive
[14]
  outcome: inactive
[15]
  outcome: inactive
[16]
  outcome: inactive

## COC(=O)c1ccc(N2CCN(C)CC2)c(NC(=O)COc2ccccc2)c1
[1]
  activation: 86% (active)
[2]
  outcome: inactive
[3]
  outcome: inactive
[4]
  outcome: inactive
[5]
  outcome: inactive
[6]
  outcome: inactive
[7]
  outcome: inactive
[8]
  outcome: inactive
[9]
  outcome: inactive
[10]
  outcome: inactive
[11]
  outcome: inactive
[12]
  activation: 12.3% (active)
[13]
  outcome: inactive
[14]
  outcome: inactive
[15]
  outcome: inactive
[16]
  outcome: inactive

## Cn1c(CN2CCN(c3cccc(Cl)c3)CC2)nc2ccccc21
[1]
  activation: 119% (active)
[2]
  outcome: inactive
[3]
  outcome: inactive
[4]
  outcome: inactive
[5]
  outcome: inactive
[6]
  outcome: inactive
[7]
  outcome: inactive
[8]
  outcome: inactive
[9]
  outcome: inactive
[10]
  activation: 49% (active)
[11]
  outcome: inactive
[12]
  outcome: inactive
[13]
  outcome: inactive
[14]
  outcome: inactive
[15]
  outcome: inactive
[16]
  outcome: inactive

## C=CCn1c(CCNC(=O)C(C)(C)C)nc2ccccc21
[1]
  activation: 151% (active)
[2]
  outcome: inactive
[3]
  outcome: inactive
[4]
  outcome: inactive
[5]
  outcome: inactive
[6]
  outcome: inactive
[7]
  outcome: inactive
[8]
  outcome: inactive
[9]
  outcome: inactive
[10]
  activation: 37% (active)
[11]
  outcome: inactive
[12]
  activation: 30.7% (active)
[13]
  outcome: inactive
[14]
  outcome: inactive
[15]
  outcome: inactive
[16]
  outcome: inactive

## Cc1ccc(N2CCN(c3ccc(NCc4nc5ccccc5n4C)cc3)CC2)cc1
[1]
  activation: 79% (active)
[2]
  outcome: inactive
[3]
  outcome: inactive
[4]
  outcome: inactive
[5]
  outcome: inactive
[6]
  outcome: inactive
[7]
  outcome: inactive
[8]
  outcome: inactive
[9]
  outcome: inactive
[10]
  outcome: inactive
[11]
  outcome: inactive
[12]
  outcome: inactive
[13]
  outcome: inactive
[14]
  outcome: inactive
[15]
  outcome: inactive
[16]
  outcome: inactive

## CCOC(=O)C1(CCc2ccccc2)CCN(Cc2c(O)cccc2OC)CC1
[1]
  activation: 83% (active)
[2]
  outcome: inactive
[3]
  outcome: inactive
[4]
  outcome: inactive
[5]
  outcome: inactive
[6]
  outcome: inactive
[7]
  outcome: inactive
[8]
  outcome: inactive
[9]
  outcome: inactive
[10]
  activation: 92.5% (active)
[11]
  outcome: inactive
[12]
  outcome: inactive
[13]
  outcome: inactive
[14]
  outcome: inactive
[15]
  outcome: inactive
[16]
  outcome: inactive

## Cc1ccc(/C=N\NC(=O)C2COc3cc4ccccc4cc3O2)o1 (stereo not given)
[1]
  activation: 102% (active)
[2]
  outcome: inactive
[3]
  outcome: inactive
[4]
  outcome: inactive
[5]
  outcome: inactive
[6]
  outcome: inactive
[7]
  outcome: inactive
[8]
  outcome: inactive
[9]
  outcome: inactive
[10]
  activation: 27% (active)
[11]
  outcome: inactive
[12]
  activation: 40.6% (active)
[13]
  outcome: inactive
[14]
  outcome: inactive
[15]
  outcome: inactive
[16]
  outcome: inactive

## c1ccc2c(c1)CCN(c1ncnc3c1[nH]c1ccccc13)C2
[1]
  outcome: inactive
[2]
  outcome: inactive
[3]
  outcome: inactive
[4]
  outcome: inactive
[5]
  outcome: inactive
[6]
  outcome: inactive
[7]
  outcome: inactive
[8]
  outcome: inactive
[9]
  outcome: inactive
[10]
  outcome: inactive
[11]
  outcome: inactive
[12]
  outcome: inactive
[13]
  outcome: inactive
[14]
  outcome: inactive
[15]
  outcome: inactive
[16]
  outcome: inactive

## Cc1cccc(NC(=S)NCC(c2cccnc2)N(C)C)c1 (stereo not given)
[1]
  activation: 87% (active)
[2]
  activation: 115% (active)
[3]
  outcome: inactive
[4]
  outcome: inactive
[5]
  outcome: inactive
[6]
  outcome: inactive
[7]
  outcome: inactive
[8]
  outcome: inactive
[9]
  outcome: inactive
[10]
  activation: 33.5% (active)
[11]
  outcome: inactive
[12]
  outcome: inactive
[13]
  outcome: inactive
[14]
  outcome: inactive
[15]
  outcome: inactive
[16]
  outcome: inactive

## CN(C)C(CNC(=S)Nc1ccccc1)c1cccnc1 (stereo not given)
[1]
  activation: 76% (active)
[2]
  activation: 82% (active)
[3]
  outcome: inactive
[4]
  outcome: inactive
[5]
  outcome: inactive
[6]
  outcome: inactive
[7]
  outcome: inactive
[8]
  outcome: inactive
[9]
  outcome: inactive
[10]
  activation: 36% (active)
[11]
  outcome: inactive
[12]
  outcome: inactive
[13]
  outcome: inactive
[14]
  outcome: inactive
[15]
  outcome: inactive
[16]
  outcome: inactive

## O=C(NNC(=S)NC(=O)C12CC3CC(CC(C3)C1)C2)c1ccncc1
[1]
  activation: 192% (active)
[2]
  outcome: inactive
[3]
  outcome: inactive
[4]
  outcome: inactive
[5]
  outcome: inactive
[6]
  outcome: inactive
[7]
  outcome: inactive
[8]
  outcome: inactive
[9]
  outcome: inactive
[10]
  outcome: inactive
[11]
  outcome: inactive
[12]
  activation: 126% (active)
[13]
  outcome: inactive
[14]
  outcome: inactive
[15]
  activation: 44.2% (active)
[16]
  outcome: inactive

## Cc1ccc(-n2cc(CNCCc3ncc(C)[nH]3)c(-c3ccc(F)cc3)n2)cc1
[1]
  activation: 177% (active)
[2]
  outcome: inactive
[3]
  outcome: inactive
[4]
  outcome: inactive
[5]
  outcome: inactive
[6]
  outcome: inactive
[7]
  outcome: inactive
[8]
  outcome: inactive
[9]
  outcome: inactive
[10]
  outcome: inactive
[11]
  outcome: inactive
[12]
  activation: 14.9% (active)
[13]
  outcome: inactive
[14]
  outcome: inactive
[15]
  outcome: inactive
[16]
  outcome: inactive
